Data as given in PubChem BioAssay (NCI).
Compounds without any hit were thinned out: in the full panel of roughly 79,000, 15% have a hit. Activity calls are given as the source filed them. Cut-off read from the data, not from the text of the source: active = growth inhibition above about 70%; inactive = the rest.

Assays:
[1] = NCI Yeast Anticancer Drug Screen. Data for the rad50 strain (AID 155);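 note: 0% = growth of vehicle-only cultures of the same strain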; conditions: S. cerevisiae rad50 strain growth inhibition; at 50.0 µM; active compounds read high
Outline: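 Readout: growth inhibition relative to vehicle-treated cultures. Compound exposure was carried out in a genetically defined yeast strain deficient in DNA damage repair.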

[2] = NCI Yeast Anticancer Drug Screen. Data for the mec2-1 strain (AID 157); conditions: S. cerevisiae mec2-1 strain, at 50.0 µM, active compounds read high
Outline: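 Growth inhibition is read against vehicle-treated controls after compound exposure of the mec2-1 yeast strain, which is defective in DNA damage repair or cell cycle control.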

[3] = NCI Yeast Anticancer Drug Screen. Data for the sgs1 mgt1 strain (AID 161);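 note: 0% = growth of cultures given vehicle only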; conditions: S. cerevisiae sgs1 mgt1 strain, at 50.0 µM, active compounds read high
Outline: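 Percent growth inhibition was derived by comparing compound-exposed mutant yeast with vehicle-exposed cultures. The strain carries alterations in DNA damage repair.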

[4] = NCI Yeast Anticancer Drug Screen. Data for the cln2 rad14 strain (AID 165);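 note: 0% = growth equal to vehicle treated cultures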; conditions: S. cerevisiae cln2 rad14 strain, at 50.0 µM, active compounds read high
Outline: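 Growth inhibition, relative to vehicle-treated controls, is the read-out. The test organism is a yeast strain with defined genetic alterations, cln2 rad14.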

[5] = NCI Yeast Anticancer Drug Screen. Data for the bub3 strain (AID 167); conditions: S. cerevisiae bub3 mutant strain, at 50.0 µM, active compounds read high
Outline: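 Readout: yeast growth inhibition, expressed relative to vehicle-only wells. The test organism is a mutant strain from a panel with lesions in DNA repair or checkpoint genes.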

[6] = NCI Yeast Anticancer Drug Screen. Data for the mlh1 rad18 strain (AID 175); conditions: S. cerevisiae mlh1 rad18 strain growth inhibition; at 50.0 µM; active compounds read high
Outline: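 Cells of a genetically altered yeast strain, deficient in DNA damage repair, were treated with compound. Their growth was then compared with that of vehicle-treated cultures to give inhibition.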

Measured: growth inhibition

N#Cc1cnn(-c2ccccc2)c1N
inactive: [1] 25.5% | [2] -7.4% | [3] -0.3% | [4] -0.85% | [5] -4.3% | [6] -1.45%

O=C(O)Cn1c[n+](NC(=O)Cc2ccccc2)cn1
inactive: [1] -19.6% | [2] -25.4% | [3] -25% | [4] -41.8% | [5] -34.5% | [6] -10.8%

O=C(Cc1c[nH]c2ccccc12)N/N=C/c1ccccc1[N+](=O)[O-]
inactive: [1] 18.9% | [2] -4.75% | [3] 10.1% | [4] 1.1% | [5] 14.7% | [6] 17.3%

COC(=O)C1(CC(=O)c2ccc(Cl)cc2Cl)NC(=S)NC(=O)C1C#N (configuration not stated)
inactive: [1] 19.4% | [2] 9.05% | [3] -8.2% | [4] 16.2% | [5] 4.45% | [6] 18.8%

O=C(NCCNCCCNC(=O)c1cc(-c2ccccc2)nc2ccccc12)c1cccc(OCc2ccccc2)c1OCc1ccccc1
active: [1] 86.3% | [2] 90.9% | [3] 90.3% | [4] 87.5% | [5] 89.2% | [6] 85.8%

COc1cc(C(=O)Nc2cccc(Cl)c2Cl)cc(OC)c1OC
inactive: [1] -7.45% | [2] -13.6% | [3] 12% | [4] 21.2% | [5] 18% | [6] 10.9%

O=C1CCCC1C(O)(C(F)(F)F)C(F)(F)F (configuration not stated)
inactive: [1] -24.8% | [2] -19.9% | [3] -8.05% | [4] 16.6% | [5] -12% | [6] -21.1%

N#Cc1cccc(N2C(=O)c3c(c(-c4ccccc4)c(-c4ccc(Sc5ccc(-c6c(-c7ccccc7)c7c(c(-c8ccccc8)c6-c6ccccc6)C(=O)N(c6cccc(C#N)c6)C7=O)cc5)cc4)c(-c4ccccc4)c3-c3ccccc3)C2=O)c1
inactive: [1] -48.6% | [2] -44.2% | [3] -41% | [4] -14.8% | [5] -68.8% | [6] -60.8%

NCCNCc1ccncc1
inactive: [1] -38% | [2] -41.5% | [3] -58.5% | [4] -11.3% | [5] -47.2% | [6] -27.2%

CCCCCC1OC1CC1OC1CCCCCCCC(=O)O (configuration not stated)
inactive: [1] -5.5% | [2] -21.1% | [3] -3.85% | [4] -14.8% | [5] -12.8% | [6] -13.4%

CC(C)C1CCC(C)(C(N)=O)C1 (configuration not stated)
inactive: [1] 8.2% | [2] 2.65% | [3] -1.3% | [4] -23.4% | [5] -8.25% | [6] -2.1%

COc1cc(/C=C/C=C2\CC/C(=C\C=C\c3ccc(O)c(OC)c3)C2=O)ccc1O
inactive: [1] 10.2% | [2] 18.4% | [3] 31.4% | [4] 37.7% | [5] 29.5% | [6] -9.1%

CSC(=S)N/N=C(\c1ccccc1)c1ccccn1
inactive: [1] 0.3% | [2] 13.2% | [3] 0.85% | [4] 10.4% | [5] 21.2% | [6] 5.75%

O=S1(=O)OCCOS(=O)(=O)C1I
inactive: [1] -8.1% | [2] -30.2% | [3] -12.4% | [4] 11.3% | [5] -21.5% | [6] -29.6%

CCc1cccc(C)c1NC(=O)C(=O)CC(=O)c1ccc(Cl)cc1Cl
inactive: [1] 26.9% | [2] 14.8% | [3] 7.65% | [4] -35.4% | [5] 2.15% | [6] 27.2%

NC(=O)C(Cc1ccc(O)cc1)NC(=O)c1cccnc1 (configuration not stated)
inactive: [1] -7.3% | [2] 0.7% | [3] -0.95% | [4] -2.05% | [5] -9.05% | [6] 4.35%

CCC1=NO[C@@H](C(=O)OCc2ccccc2)[C@H]1C
inactive: [1] -12.2% | [2] 5.25% | [3] -7.2% | [4] -29.2% | [5] 9.15% | [6] -21.4%

CCCCN(C=O)c1ccccc1
inactive: [1] 3.15% | [2] 9.65% | [3] 2.95% | [4] 7.15% | [5] -8.45% | [6] 27.9%

O=S(=O)(N/N=C/c1c(Cl)cccc1Cl)c1ccccc1
inactive: [1] 18.9% | [2] 12.1% | [3] 11.9% | [4] -9.35% | [5] 9.65% | [6] 31.5%

N/N=C(\N)SCCCCCCS/C(N)=N/N
inactive: [1] -10.8% | [2] 2.15% | [3] 24% | [4] 41.5% | [5] 39.9% | [6] -5.2%

O=C(CC(=O)N1CCOCC1)N1CCOCC1
inactive: [1] 4.5% | [2] -14.8% | [3] 26.9% | [4] 7.9% | [5] 19.4% | [6] 7.45%

COC(=O)CC/C=N/NC(N)=O
inactive: [1] 10.2% | [2] 4.5% | [3] 7.7% | [4] -17.8% | [5] 2.35% | [6] -4.05%

COc1cccc(OC)c1OC(=O)/C=C\C(=O)Oc1c(OC)cccc1OC
inactive: [1] 29.9% | [2] -8.65% | [3] 18.8% | [4] -3.75% | [5] -2.05% | [6] 20.8%

CC(=O)/C=C/C1=C(C)CCCC1(C)C (tested in a mixture with another compound)
inactive: [1] 19.7% | [2] 1% | [3] 9.2% | [4] -3.25% | [5] 24.3% | [6] 5.7%

O=C(O)/C(=C/c1ccc([N+](=O)[O-])cc1)c1ccc([N+](=O)[O-])cc1
inactive: [1] 6.9% | [2] -4% | [3] 2.05% | [4] -35.4% | [5] -1.7% | [6] 1.55%

COc1ccc(/C=[N+](\[O-])c2ccccc2)cc1 (tested in a mixture with another compound)
inactive: [1] -2% | [2] 8.2% | [3] 4.1% | [4] 0.4% | [5] -10.8% | [6] 8.35%

CC(=O)c1cccc(NC(=O)OCC2CC3C=CC2C3)c1 (configuration not stated)
inactive: [1] 25.4% | [2] 27.1% | [3] 45.9% | [4] 4% | [5] 52.8% | [6] 52.3%

Cc1n[nH]c(=O)[nH]c1=O
inactive: [1] -25.2% | [2] -24.8% | [3] -2.7% | [4] 3.45% | [5] -0.85% | [6] 2.55%

CCC1(CC)C(=O)C(CC)(CC)C1=O
inactive: [1] 44.5% | [2] 28.1% | [3] 38% | [4] 20.9% | [5] 39.1% | [6] 6.55%

O=C(O)c1ccc(B(O)O)cc1[N+](=O)[O-]
inactive: [1] 11.8% | [2] 4.75% | [3] 7.35% | [4] 8.7% | [5] 34.9% | [6] 5.15%

Brc1cc2c(cc1C1SCCS1)OCO2
inactive: [1] 49.5% | [2] 20.4% | [3] 58.5% | [4] 18.6% | [5] 28.3% | [6] 34.6%

N#C/C(=C\c1ccccc1)C(=O)Nc1ccccc1
inactive: [1] 17.3% | [2] 3.5% | [3] -1.35% | [4] -4.15% | [5] -4.7% | [6] 22.6%

Nc1c(F)c(F)c(C(=O)O)c(F)c1F
inactive: [1] -16.1% | [2] -20.6% | [3] -10.4% | [4] -3.9% | [5] -4.8% | [6] -29.4%

CN1CCC/C1=N\c1ncn[nH]1
inactive: [1] 3.3% | [2] -21.1% | [3] -4.45% | [4] -65.3% | [5] -8.5% | [6] -2.85%

O=C1c2ccccc2C(=O)N1C1(C(=O)NC2(C(=O)O)CCCC2)CCCC1
inactive: [1] -2.5% | [2] -7.8% | [3] -37.8% | [4] 2.6% | [5] -38.1% | [6] -8.6%

CN(c1c(Cl)cccc1Cl)S(=O)(=O)c1ccccc1[N+](=O)[O-]
inactive: [1] -38.5% | [2] -49.5% | [3] -15.5% | [4] 20% | [5] -1.1% | [6] -4.5%

Cc1cc2[nH]c3ccccc3n2c(=O)c1N=Nc1ccccc1
inactive: [1] 3.1% | [2] 4.65% | [3] 9.75% | [4] -14.3% | [5] 7.05% | [6] 15.8%
